Compound activity from PubChem.
eIF4E-4G inh: eIF4E/eIF4G interaction inhibition in translation initiation; 220,000 compounds, 0.37% hits; inhibition, % at 21.7 µM; TR-FRET eIF4E-eIF4GI(517-606) binding, 2 h
14-3-3 Bad PPI: disrupts binding of bovine 14-3-3 zeta to phospho-Bad peptide. P63103. TR-FRET 14-3-3zeta/Dy647-pBad peptide displacement, 1 h. inhibition, % at 21.7 µM. 220,000 compounds, 0.71% hits;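 active means inhibition above about 70%, limit read from the data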
p47phox inh: blocks human p47phox regulatory protein of NADPH oxidases; inhibition, % at 24.7 µM; P14598; 220,000 compounds, 0.53% hits; p47phox/p22phox peptide binding, fluorescence polarization, 2 h; AID 1274
Bim-Mcl-1: inhibitors of Bim-Mcl-1 interaction, human; Q07820; Bead-based flow cytometry, Bim peptide-Mcl-1 binding; inhibition, % at 10 µM; 190,000 compounds, 0.1% hits; AID 1009; in the data active means inhibition above about 40%
Target sequence (Q07820 whole entry, looked up): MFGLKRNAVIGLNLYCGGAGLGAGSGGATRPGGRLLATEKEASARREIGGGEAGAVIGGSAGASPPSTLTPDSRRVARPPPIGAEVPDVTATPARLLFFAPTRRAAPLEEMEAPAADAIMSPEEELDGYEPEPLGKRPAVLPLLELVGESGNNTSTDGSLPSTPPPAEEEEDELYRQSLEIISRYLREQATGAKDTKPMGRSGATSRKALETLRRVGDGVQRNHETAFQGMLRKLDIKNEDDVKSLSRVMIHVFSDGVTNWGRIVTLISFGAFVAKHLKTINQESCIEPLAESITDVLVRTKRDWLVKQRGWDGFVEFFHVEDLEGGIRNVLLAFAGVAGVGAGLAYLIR
Mcl1-Noxa inh: Mcl-1/Noxa interaction inhibition | Q07820 | TR-FRET Mcl-1/Noxa peptide binding, 2 h | inhibition, % at 21.7 µM | 220,000 compounds, 1.5% hits | AID 1022;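 active means compounds that cut the protein-peptide binding signal by more than 50% relative to plate controls in a single-dose test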;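 further: His-tagged Mcl-1 with rhodamine Noxa BH3 peptide and terbium anti-His antibody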
Mcl1 Bid PPI: disrupts binding of human Mcl-1 to Bid peptide; 220,000 compounds, 0.97% hits; TR-FRET Mcl-1/Bid-Dy647 peptide binding, 1536-well; Q07820; inhibition, % at 21.7 µM;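 active means compounds that cut the binding signal by more than half at the single screening dose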;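 further: His-tagged Mcl-1 with europium anti-His antibody binding Bid BH3 peptide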
Numbers stand for hits. Most compounds without a hit are left out; they make up all but 3.3% or so of the library.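 How the source made its calls, unless noted: active means inhibition above about 30% (limit read from the data); inactive means the rest.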

What do the screens show for `O=C(c1c(F)cccc1F)N1CCN=C1SCc1ccccc1`?
eIF4E-4G inh: inactive; 14-3-3 Bad PPI: inactive; p47phox inh: inactive; Mcl1-Noxa inh: inactive; Mcl1 Bid PPI: inactive

Results for O=C(CSc1nc2c(cnn2-c2ccc(F)cc2)c(=O)[nH]1)N1CCCc2ccccc21 ?
eIF4E-4G inh: inactive; 14-3-3 Bad PPI: inactive; p47phox inh: inactive; Bim-Mcl-1: inactive; Mcl1-Noxa inh: inactive; Mcl1 Bid PPI: 94.0

How did Cc1nc(N)sc1-c1csc(NCc2ccccc2)n1 do in these assays?
eIF4E-4G inh: inactive; 14-3-3 Bad PPI: inactive; p47phox inh: inactive; Bim-Mcl-1: inactive; Mcl1-Noxa inh: inactive; Mcl1 Bid PPI: inactive

Results for C=CS(=O)(=O)c1sc(Cl)c(N2CCOCC2)c1[N+](=O)[O-] ?
eIF4E-4G inh: inactive; 14-3-3 Bad PPI: inactive; p47phox inh: inactive; Bim-Mcl-1: inactive; Mcl1-Noxa inh: 67; Mcl1 Bid PPI: 69

Results for O=C(COc1ccc(S(=O)(=O)Nc2ccccc2)cc1)NCc1cccnc1 ?
eIF4E-4G inh: inactive; 14-3-3 Bad PPI: inactive; p47phox inh: inactive; Bim-Mcl-1: inactive; Mcl1-Noxa inh: inactive; Mcl1 Bid PPI: inactive

How did CCCCCC/C(C)=C1/SC(=S)NC1=O do in these assays?
eIF4E-4G inh: inactive; 14-3-3 Bad PPI: inactive; p47phox inh: inactive; Bim-Mcl-1: inactive; Mcl1-Noxa inh: inactive; Mcl1 Bid PPI: inactive

How did O=C(COc1ccccc1[N+](=O)[O-])Nc1ccc(NC(=O)c2cc3ccccc3o2)cc1 do in these assays?
eIF4E-4G inh: inactive; 14-3-3 Bad PPI: 90; p47phox inh: 32; Bim-Mcl-1: inactive; Mcl1-Noxa inh: inactive; Mcl1 Bid PPI: inactive

Results for COc1cc(/C=C(\NC(=O)c2ccccc2)C(=O)NCCO)c([N+](=O)[O-])cc1OC ?
eIF4E-4G inh: inactive; 14-3-3 Bad PPI: inactive; p47phox inh: inactive; Bim-Mcl-1: inactive; Mcl1-Noxa inh: inactive; Mcl1 Bid PPI: inactive

How did CCOC(=O)C1CCCN(c2ccc(NC(=O)c3snc4c(=O)[nH]cnc34)cc2)C1 (centres undefined) do in these assays?
eIF4E-4G inh: inactive; 14-3-3 Bad PPI: inactive; p47phox inh: inactive; Bim-Mcl-1: inactive; Mcl1-Noxa inh: 63.4; Mcl1 Bid PPI: inactive

What do the screens show for `COc1cccc(CC2(CO)CCCN(CC3=Cc4cc(Cl)ccc4OC3)C2)c1` (centres undefined)?
eIF4E-4G inh: inactive; 14-3-3 Bad PPI: inactive; p47phox inh: inactive; Bim-Mcl-1: inactive; Mcl1-Noxa inh: inactive; Mcl1 Bid PPI: inactive

Results for CCc1ccc(C(=O)CSc2ncn[nH]2)cc1 ?
eIF4E-4G inh: 32; 14-3-3 Bad PPI: inactive; p47phox inh: inactive; Bim-Mcl-1: inactive; Mcl1-Noxa inh: inactive; Mcl1 Bid PPI: inactive

How did O=C1NN(c2ccccc2)C(=O)/C1=C\c1cccc(OC(=O)c2cccs2)c1 do in these assays?
eIF4E-4G inh: inactive; 14-3-3 Bad PPI: inactive; p47phox inh: inactive; Bim-Mcl-1: inactive; Mcl1-Noxa inh: 57; Mcl1 Bid PPI: inactive

How did COCCNC(C(=O)Nc1ccc([N+](=O)[O-])cc1Br)c1ccccc1 (centres undefined) do in these assays?
eIF4E-4G inh: inactive; 14-3-3 Bad PPI: inactive; p47phox inh: inactive; Bim-Mcl-1: inactive; Mcl1-Noxa inh: inactive; Mcl1 Bid PPI: inactive

Results for CCOC(=O)C(C(=O)OCC)C(Nc1cccc(Br)c1)c1ccccc1 (centres undefined) ?
eIF4E-4G inh: inactive; 14-3-3 Bad PPI: inactive; p47phox inh: inactive; Bim-Mcl-1: inactive; Mcl1-Noxa inh: inactive; Mcl1 Bid PPI: inactive

Results for CCC(OC(=O)c1cccs1)C(=O)NCc1ccc(C)cc1 (centres undefined) ?
eIF4E-4G inh: inactive; 14-3-3 Bad PPI: inactive; p47phox inh: inactive; Bim-Mcl-1: inactive; Mcl1-Noxa inh: inactive; Mcl1 Bid PPI: inactive

How did Cc1cc(Br)c(NC(=O)c2c(-c3c(Cl)cccc3Cl)noc2C)c(Br)c1 do in these assays?
eIF4E-4G inh: inactive; 14-3-3 Bad PPI: inactive; p47phox inh: inactive; Mcl1-Noxa inh: inactive; Mcl1 Bid PPI: inactive

Results for Cc1cccc(C)c1N1C(=O)[C@@H]2C(c3ccccc3Cl)=NO[C@@H]2C1=O ?
eIF4E-4G inh: inactive; 14-3-3 Bad PPI: inactive; p47phox inh: inactive; Mcl1-Noxa inh: inactive; Mcl1 Bid PPI: inactive

Results for Cn1c(=O)n(C)c2cc(S(=O)(=O)O)ccc21 ?
eIF4E-4G inh: inactive; 14-3-3 Bad PPI: 74; p47phox inh: inactive; Bim-Mcl-1: inactive; Mcl1-Noxa inh: inactive; Mcl1 Bid PPI: inactive

Results for Oc1cccc2ccc[n+](CC(O)Cn3c4ccccc4c4ccccc43)c12 (centres undefined) ?
eIF4E-4G inh: inactive; 14-3-3 Bad PPI: inactive; p47phox inh: 38.0; Bim-Mcl-1: inactive; Mcl1-Noxa inh: inactive; Mcl1 Bid PPI: inactive
